Columns and labels:
CHO = experiment: % viability of CHO cells (MTT); higher = less toxic; details: 48 h
How it was run: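 CHO cells were seeded at 10^6 cells/well in 200 µL and left overnight to attach. The medium was then replaced with fresh medium containing compound at 2 or 20 µM for 48 h. Survival was read colorimetrically with the tetrazolium (MTT) assay. Percent viability was expressed relative to untreated cells.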

HepG2-A16-CD81 = experiment: % inhibition of HepG2 viability (CellTiter-Glo); higher = more toxic; details: 5 µM
[1] = system: Plasmodium falciparum NF54 stage IV/V gametocytes; experiment: % inhibition of gametocyte viability (PrestoBlue); higher = more inhibition; details: 48 h
How it was run: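 Stage IV/V NF54 gametocytes (2% gametocytaemia, 5% haematocrit, 100 µL/well) were exposed to compound at 1 or 5 µM. Incubation was 48 h at 37 °C, stationary and hypoxic, followed by 10 µL PrestoBlue for 2 h. Fluorescence at 612 nm was read on 70 µL of transferred supernatant. Percent inhibition of gametocyte viability was normalised to DMSO and kill controls from a single run.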

[2] = system: Plasmodium falciparum NF54 asexual blood stage; experiment: % inhibition of asexual blood stage proliferation (pLDH); higher = more inhibition; details: 72 h
How it was run: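 Plasmodium falciparum NF54 ring-stage cultures (1% haematocrit, 2% parasitaemia) were exposed to compound at 2 or 20 µM in 96-well plates. Incubation was 72 h at 37 °C under 4% CO2, 3% O2 and 93% N2. Survival was read colorimetrically at 620 nm with the parasite lactate dehydrogenase assay. Percent inhibition of asexual proliferation was normalised to DMSO and kill controls, and the screen was run on two separate occasions.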

[3] = system: Plasmodium falciparum NF54 stage IV/V gametocytes; experiment: % inhibition of gametocyte viability (ATP bioluminescence); higher = more inhibition; details: 24 h
How it was run: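 In 96-well plates, compound at 1 or 5 µM was added to 30,000 density-gradient-enriched stage IV/V NF54 gametocytes per well and incubated for 24 h at 37 °C. ATP readout used the Promega BacTiter Glo bioluminescence system. Percent inhibition of gametocyte viability comes from a single run, normalised to control wells.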

[4] = system: Plasmodium falciparum NF54 stage IV/V gametocytes; experiment: % inhibition of gametocyte viability (luciferase reporter); higher = more inhibition; details: 48 h
How it was run: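 Percent inhibition came from luminescence and was normalised to controls in a single run. Gametocytes (stage IV/V, NF54-Pfs16-GFP-Luc line, 2% gametocytaemia, 2% haematocrit) were treated with compound at 1 or 5 µM and incubated for 48 h at 37 °C without agitation under hypoxia. Readings used 30 µL lysate with 30 µL Promega luciferin substrate on a GloMax-Multi+ reader, integrating for 10 s.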

[5] = system: Plasmodium berghei ANKA liver stage in HepG2-A16-CD81; experiment: % inhibition of liver stage parasite viability (luciferase); higher = more inhibition; details: 5 µM; 48 h
Procedure: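 Single-concentration screen of the MMV Pandemic Response Box. P. falciparum NF54 asexual blood stages: pLDH assay, 72 h at 37 °C, 2 and 20 µM, n=2. Stage IV/V gametocytes (NF54): luciferase reporter (NF54-Pfs16-GFP-Luc, 48 h), ATP bioluminescence (24 h) and PrestoBlue (48 h) at 1 and 5 µM, n=1. P. berghei liver stage (luciferase in HepG2-A16-CD81, 48 h post infection) at 5 µM, n=4. All normalised to DMSO and kill controls as % inhibition.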
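For % inhibition of HepG2 viability (CellTiter-Glo) in this document: HepG2-A16-CD81 hepatoma cells plated as in the liver-stage assay but without sporozoites, with DMSO wells as negative and 25 µM puromycin as positive control.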

| SMILES | % viability of CHO cells (CHO; 2 µM) | % viability of CHO cells (CHO; 20 µM) | % inhibition of HepG2 viability (HepG2-A16-CD81) | % inhibition of gametocyte viability ([1]; 1 µM) | % inhibition of gametocyte viability ([1]; 5 µM) | % inhibition of asexual blood stage proliferation ([2]; 2 µM) | % inhibition of asexual blood stage proliferation ([2]; 20 µM) | % inhibition of gametocyte viability ([3]; 1 µM) | % inhibition of gametocyte viability ([3]; 5 µM) | % inhibition of gametocyte viability ([4]; 1 µM) | % inhibition of gametocyte viability ([4]; 5 µM) | % inhibition of liver stage parasite viability [5] |
| --- | --- | --- | --- | --- | --- | --- | --- | --- | --- | --- | --- | --- |
| N=C(N)c1ccc(COc2ccc(Cl)cc2)cc1 | 103% | 102% | 2.38% | < 0% | 11.4% | 11.1% | 89.9% | 0.321% | 4.27% | < 0% | < 0% | -17.2% |
| Nc1nc(O)c2ncn(COCCO)c2n1 | 98.5% | 121% | 1.64% | < 0% | 15.7% | 21.3% | 31.7% | < 0% | < 0% | < 0% | < 0% | 26.7% |
| c1cc(CN2CCCNCCNCCCNCC2)ccc1CN1CCCNCCNCCCNCC1 | 104% | 109% | -0.261% | 7.81% | 31% | 16.7% | 34.9% | 6.22% | < 0% | < 0% | < 0% | 1.46% |
| CCCC(=O)OCCc1ccccc1 | 114% | 99.3% | 0.113% | 10.7% | 4.24% | 8.06% | 16.5% | < 0% | < 0% | < 0% | 0.854% | -8.54% |
| CCOc1ccc(C(=O)NCCc2ccccc2)cc1 | 119% | 77.8% | 1.88% | 31.4% | 70.5% | 34% | 76.1% | 6.61% | < 0% | < 0% | 64.1% | -19.9% |
| Cc1ccn2c(C(=O)NCc3ccccc3)c(C)nc2c1 | 276% | 53.7% | -0.843% | 3.75% | 36.6% | 44.3% | 74.9% | < 0% | < 0% | 2.75% | 0.0756% | 20.4% |
| NC[C@H]1OB(O)c2c(OCCCO)cccc21 | 123% | 109% | -3.46% | 10.1% | < 0% | 6.89% | 18.5% | < 0% | < 0% | < 0% | 2.44% | -16.7% |
| CN(Cc1ccc(C(C)(C)C)cc1)Cc1cccc2ccccc12 | 92.4% | 110% | 2.12% | 7.34% | 8.91% | -5.03% | 71.1% | < 0% | < 0% | < 0% | < 0% | 10.2% |
| O=C(Nc1ccc(F)cc1)c1nn(-c2ccccc2)c(=O)cc1Cl | 110% | 106% | 2.98% | 30.6% | 81% | 35.1% | 98.7% | 2.79% | 5.32% | 29.4% | 91.6% | 3.89% |
| NC(=O)c1cnc2ccc(S(=O)(=O)c3ccccc3)cc2c1Nc1ccc(O)cc1 | 228% | 58.1% | 6.05% | < 0% | < 0% | 29.7% | 56.5% | < 0% | < 0% | < 0% | < 0% | 53.1% |
| CONC(=N)c1ccc(-c2ccc(-c3ccc(C(=N)NOC)cc3)o2)cc1 | 111% | 121% | 2.49% | 11.8% | 9.28% | -3.01% | 1.5% | 0.615% | < 0% | < 0% | < 0% | 4.65% |
| CC(C)Oc1ccc(-c2nc(-c3cccc4c3CC[C@@H]4NCCO)no2)cc1C#N | 113% | 117% | -1.14% | 16.7% | 7.83% | 78.4% | 87.9% | 14.3% | 84.7% | < 0% | < 0% | 21.6% |
| CC(=O)N1CCN(c2ccc(OCC3COC(Cn4ccnc4)(c4ccc(Cl)cc4Cl)O3)cc2)CC1 (stereo not drawn) | 105% | 60.1% | 0.653% | 6.22% | < 0% | 2.92% | 64.4% | < 0% | < 0% | < 0% | < 0% | 16.4% |
| COc1ccc(C2CNC(=O)C2)cc1OC1CCCC1 (stereo not drawn) | 95.4% | 125% | -2.26% | < 0% | 12% | 28.3% | 40.1% | < 0% | < 0% | 8.32% | 7.49% | 29.1% |
| CCCCN1C[C@H](O)[C@@H](O)[C@H](O)[C@H]1CO | 104% | 108% | -0.43% | < 0% | 1.8% | 18.5% | 43.4% | 3.94% | < 0% | < 0% | < 0% | 10.9% |
| CC[C@@]1(O)C(=O)OCc2c1cc1n(c2=O)Cc2cc3c(CN(C)C)c(O)ccc3nc2-1 | 88.8% | 67.7% | 35% | 21.5% | 26.1% | 14.3% | 82.3% | 6.83% | < 0% | 1.24% | 5.33% | 60.8% |
| O=C(N[C@H](CCS)C(=O)N[C@H](Cc1ccccc1)C(=O)O)c1cc2ccccc2[nH]1 | 78.3% | 74.3% | -0.7% | < 0% | < 0% | 1.01% | 7.64% | < 0% | < 0% | < 0% | 12% | 5.97% |
| C[C@@H](NC(=O)c1cccc(-c2c[nH]c(-c3cc4ccccc4cn3)n2)c1)c1ccc(F)cc1 | 91.9% | 101% | -1.52% | 9.05% | 8.49% | 21.8% | 72.3% | 28.5% | 83.2% | 0.447% | 1.09% | 29.1% |
| CCOC(=O)/C=C/[C@H](C[C@@H]1CCNC1=O)NC(=O)[C@H](CC)n1cccc(NC(=O)c2cc(C)on2)c1=O | 89% | 79.7% | 0.129% | 12% | 12.7% | 43.3% | 49.5% | < 0% | < 0% | 6.73% | 10.7% | 9.24% |

Source: the supplement of paper PMC7801607
